Results filed as inconclusive are left out. Unmarked numbers belong to inactive results. Active and inactive are the calls of the source. Unless noted, calls come from the whole dose curve; as a rule, active = well fitted activation curve with a large enough effect in the repeat runs; inconclusive = weak or mixed curves, or effect the other way; inactive = no such curve, though single readings can be large or run the other way.
Tested on: not listed separately
Experiment: qHTS assay to identify small molecule agonists of the estrogen related receptor signaling pathway with the pleiotropic PPARgamma coactivator (PGC) from Tox21 10K library (AID 1224842); note: nearly all actives have a fitted effect of over 15% in size; note: potency is the fitted concentration of half-maximal effect
Conditions: PGC/ERR reporter cell line, luciferase ONE-Glo, 18 h; series mostly up to 92.4 µM; activation: at the top concentration
Method in brief: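 PGC/ERR reporter cell line, 2,000 cells per well, incubated 6 h at 37 C before 23 nL compound in DMSO was added. After 18 h at 37 C, One-Glo luminescence read following 30 min at room temperature.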
% is set by controls: 0 for no effect and ±100 for the full control effect.

Compound	activation	Potency
COC(=O)/C=C(/C)N	0.0437% [at 42.5 µM]	
CC/C=C\CCOC(=O)CCCCC	1.83%	
CC(Oc1c(Cl)cccc1Cl)C1=NCCN1 (stereo not drawn)	-11.9% [at 42.5 µM]	
Nc1ccc(Oc2ccc(N)c(N)c2)cc1		9.69 µM (active)
CCc1cc(Cl)c(OC)c(C(=O)NC[C@@H]2CCCN2CC)c1O	2.25% [at 42.5 µM]	
CCCN(CCC)C(=O)C(CCC(=O)O)NC(=O)c1ccccc1 (stereo not drawn)	0.309% [at 42.5 µM]	
O=c1[nH]cnc2c1ncn2[C@@H]1O[C@H](CO)[C@@H](O)[C@H]1O	0.681% [at 42.5 µM]	
CC(C)(CO)[C@@H](O)C(=O)NCCC(=O)O	0.829%	
CCN1CC(CCN2CCOCC2)C(c2ccccc2)(c2ccccc2)C1=O (stereo not drawn)	-7.87% [at 42.5 µM]	
CCCCCCn1c(=O)c2c(ncn2C)n(C)c1=O	0.422% [at 42.5 µM]	
CCOC(=O)C1CC(=O)C(=C(O)C2CC2)C(=O)C1 (stereo not drawn)	-2.95%	
CC1=C(CC(=O)O)c2cc(F)ccc2/C1=C\c1ccc(S(C)(=O)=O)cc1	-1.02% [at 42.5 µM]	
Cc1ccc([N+](=O)[O-])cc1Cl	1.34%	
O=C1CCCc2ccccc21	-5.75%	
CC(C)C(=O)OC/C=C/c1ccccc1	2.06%	
O=c1[nH]c(=O)n([C@H]2C[C@H](O)[C@@H](CO)O2)cc1C(F)(F)F	5.07% [at 42.5 µM]	
FC(F)(F)C(F)(F)C(F)(F)C(F)(F)C(F)(F)C(F)(F)C(F)(F)C(F)(F)Br	0.585% [at 42.5 µM]	
CC(C)OC(C)C	-0.353%	
Cc1cc2c(s1)Nc1ccccc1N=C2N1CCN(C)CC1	-6.41% [at 42.5 µM]	
O=C(Cl)c1cccc([N+](=O)[O-])c1	2.3%	
COc1ccccc1OCC(O)COC(N)=O (stereo not drawn)	1.73% [at 42.5 µM]	
NNS(=O)(=O)c1ccc(Oc2ccc(S(=O)(=O)NN)cc2)cc1	-3.38%	

Molecular target: Thyrotropin receptor (Homo sapiens) (UniProt P16473)
Sequence (P16473 whole entry, looked up): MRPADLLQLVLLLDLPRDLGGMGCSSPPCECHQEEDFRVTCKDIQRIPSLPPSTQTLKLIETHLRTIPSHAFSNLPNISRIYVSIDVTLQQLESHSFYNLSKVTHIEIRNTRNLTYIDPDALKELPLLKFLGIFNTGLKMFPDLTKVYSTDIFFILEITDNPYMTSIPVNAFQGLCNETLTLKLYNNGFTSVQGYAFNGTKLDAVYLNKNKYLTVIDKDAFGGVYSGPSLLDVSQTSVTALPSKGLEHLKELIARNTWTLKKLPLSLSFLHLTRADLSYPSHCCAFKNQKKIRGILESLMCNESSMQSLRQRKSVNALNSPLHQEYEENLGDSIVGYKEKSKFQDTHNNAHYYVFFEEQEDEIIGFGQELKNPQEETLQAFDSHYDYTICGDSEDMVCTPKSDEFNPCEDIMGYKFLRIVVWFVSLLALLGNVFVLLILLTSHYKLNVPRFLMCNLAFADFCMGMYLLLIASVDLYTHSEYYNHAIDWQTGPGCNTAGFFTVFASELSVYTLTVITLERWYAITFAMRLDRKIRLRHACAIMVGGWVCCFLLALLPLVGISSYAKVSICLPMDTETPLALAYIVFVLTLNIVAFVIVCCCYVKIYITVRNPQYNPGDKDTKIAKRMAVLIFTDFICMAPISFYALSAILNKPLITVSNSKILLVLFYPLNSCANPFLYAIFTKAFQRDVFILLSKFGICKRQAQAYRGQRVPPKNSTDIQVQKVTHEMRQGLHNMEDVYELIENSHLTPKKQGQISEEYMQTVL
Experiment: qHTS assay to identify small molecule agonists of the thyroid stimulating hormone receptor (TSHR) signaling pathway (AID 1224843; calls by dose curve; note: nearly all actives have a fitted effect of over 45% in size)
Conditions: TSHR-HEK293 cells, cAMP HTRF, agonist mode, 30 min; series mostly up to 92.4 µM; activation: at the top concentration
Method in brief: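 Agonist-mode screen: TSHR HEK293 cells received test chemicals for half an hour at room temperature, then HTRF cAMP detection reagents for one hour prior to fluorescence measurement. Each chemical ran as a 15-concentration series, triplicated.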

Compound	activation
COC(=O)/C=C(/C)N	-9.66% [at 42.5 µM]
CC(=O)Nc1ccc(C)c(Cl)c1	-8.37%
CC(C)Nc1nc(N)nc(Cl)n1	3.34%
CC(Oc1c(Cl)cccc1Cl)C1=NCCN1 (stereo not drawn)	-14.3% [at 42.5 µM]
O=c1[nH]cnc2c1ncn2[C@@H]1O[C@H](CO)[C@@H](O)[C@H]1O	-2.45% [at 42.5 µM]
CC(C)(CO)[C@@H](O)C(=O)NCCC(=O)O	-8.06%
CCN1CC(CCN2CCOCC2)C(c2ccccc2)(c2ccccc2)C1=O (stereo not drawn)	2.66% [at 42.5 µM]
CCCCCCC	-12.9%
CCOc1ccc(NS(=O)(=O)c2ccc(N)cc2)nn1	7.42% [at 42.5 µM]
CCOC(=O)[C@H](CCc1ccccc1)N[C@@H](C)C(=O)N1Cc2cc(OC)c(OC)cc2C[C@H]1C(=O)O	-6.57% [at 42.5 µM]
CN(CC1(C)CCCO1)S(=O)(=O)c1ccc(Cl)c(S(N)(=O)=O)c1 (stereo not drawn)	17.5% [at 42.5 µM]
CC(C)C(=O)OC/C=C/c1ccccc1	-11.9%
FC(F)(F)C(F)(F)C(F)(F)C(F)(F)C(F)(F)C(F)(F)C(F)(F)C(F)(F)Br	1.09% [at 42.5 µM]
CC(C)OC(C)C	0.0307%
C=CCCCCCCCCO	-1.8%
Cc1nnc(SCC2=C(C(=O)O)N3C(=O)[C@@H](NC(=O)Cn4cnnn4)[C@H]3SC2)s1	-1.21% [at 42.5 µM]
Cc1cc2nc(N)sc2cc1C	-13.8%
NNS(=O)(=O)c1ccc(Oc2ccc(S(=O)(=O)NN)cc2)cc1	5.93%
CC(C)=CCCC(C)CCOC=O (stereo not drawn)	-17.7%
CCCCNc1cc(C(=O)O)cc(S(N)(=O)=O)c1Oc1ccccc1	8.37% [at 42.5 µM]
CN(C)Cc1ccccc1	-2.19%

Reference: PubChem BioAssay (Tox21)
